Reference: PubChem BioAssay AID540308 (The Scripps Research Institute Molecular Screening Center, 2011)
Out of some 360,000 compounds screened, about 3,500 (0.97%) were called active. For the sample, actives were picked, then their nearest neighbours and some compounds at random. Values without a mark were called inactive.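 How the source made its calls: active means activation above a per-plate cutoff, the mean activation of sample wells on that plate plus 3 SD (cut at about 8% in these data); inactive means the rest.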

biological target: Melanocortin receptor 4 (Homo sapiens) (UniProt P32245); test: MC4R agonists recruiting beta-arrestin, primary screen, cell-based, luminescence, agonist arm of biased-ligand search (AID 540308); conditions: U2OS MC4R beta-arrestin complementation, at 8.9 µM, active compounds read high, percent of melanotan II response, DMSO zero
Sequence (P32245 whole entry, looked up): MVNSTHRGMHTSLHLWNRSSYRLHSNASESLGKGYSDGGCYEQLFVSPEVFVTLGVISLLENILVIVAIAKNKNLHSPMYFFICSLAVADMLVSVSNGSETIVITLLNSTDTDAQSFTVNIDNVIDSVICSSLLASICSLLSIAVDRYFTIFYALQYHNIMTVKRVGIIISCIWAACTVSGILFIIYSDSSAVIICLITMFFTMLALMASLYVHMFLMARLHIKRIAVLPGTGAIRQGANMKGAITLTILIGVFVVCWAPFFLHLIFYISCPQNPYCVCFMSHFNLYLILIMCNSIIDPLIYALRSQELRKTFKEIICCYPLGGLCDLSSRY

Compound	activation
CN(Cc1ccccc1)C(=O)c1ccc(COc2ccccc2)cc1	-0.25%
O=C(Nc1ccc(F)cc1)Nc1nnc([C@H]2C[C@H](O)[C@@H](CO)O2)s1	0.21%
CC(=O)Nc1cccc(-c2cc(NC=O)c3ncc(-c4ccc(F)c(Cl)c4)n3c2)c1	5.15%
Cc1nc(C(F)(F)F)ccc1C(=O)N1CCC1(C)C(=O)NS(=O)(=O)c1ccccc1Cl (stereo not given)	-1.94%
CC1(C(=O)N/N=C/c2cc3c(cc2Br)OCO3)CC1(Br)Br (stereo not given)	-3.59%
Cc1ccccc1CN1C(=O)c2ccccc2Sc2ccc(C(=O)NCCCN3CCOCC3)cc21	3.09%
CCCCC(=O)N(C)c1c(CC)nc2c(OCc3ccc(S(C)(=O)=O)cc3)cccn12	0.14%
CCOC(=O)C1(C)CCCN(C(=O)c2ccc(N(C)C)cc2)C1 (stereo not given)	-1.51%
O=C(NCc1ccccc1)C1CCCN(c2nc3ccsc3c(=O)s2)C1 (stereo not given)	8.43% (active)
COc1ccc(Nc2oc(-c3ccccc3Cl)nc2C#N)cc1	13.3% (active)
CCc1ccc(-c2cc(C(=O)NN3CCN(C)CC3)c3ccccc3n2)cc1	-0.59%
CC(=O)c1sc(NC(=O)CCCOc2ccccc2C)nc1C	9.6% (active)
CCCNC(=O)c1cc(C2CCCCN2S(=O)(=O)c2ccc(C#N)cc2)on1 (stereo not given)	0.19%
O=C(CCC(=O)Nc1ccccc1)N/N=C/c1ccccc1F	-0.29%
COc1ccccc1N1CCN(C(=O)c2cn(-c3ccccc3)nc2-c2cccnc2)CC1	0.24%
CCOC(=O)c1c(C)oc2cc(Sc3ccccc3)c(O)c(O)c12	2.95%
CCOC(=O)c1cccc(NC(=O)c2ccc(F)cc2F)c1	-1.66%
CC[C@]1(C(=O)OC)[C@H]2C(=O)N(Cc3ccccc3)C(=O)[C@H]2[C@H]2CN=C(SCc3ccccc3)N21	-0.47%
CCC(=O)N1CCCC1(C)C(=O)Nc1ccc2c(c1)CCN2C(C)=O (stereo not given)	-1.65%
CCCCNc1nc2c(c(=O)n(C)c(=O)n2C)n1Cc1cccc(OC)c1	-2.77%
O=C(O)COc1ccc(/C=N/O)cc1Br	-1.99%
Cc1ccccc1-c1nc(NC(C)C)nc2cc(-c3ccccc3)sc12	-0.61%
O=C(Cc1ccc(-c2ccccc2)cc1)NC(c1ccccc1)c1ccccc1	9.56% (active)
CC(=O)NC(c1ccccc1)c1nc(-c2cccc(C(C)C)c2)cs1 (stereo not given)	-1.73%
Cc1cccc(C)c1OC(=O)CSc1nnc(-c2ccccc2)o1	15.5% (active)
